Assay outcomes: PubChem, several laboratories
TWEAK-Fn14 inh = TWEAK-Fn14 signaling inhibition. AID 1159606. 2% of 360,000 active. TWEAK-stimulated Fn14 reporter cells, luciferase luminescence, 8 h. inhibition, % at 10 µM; in the data active = inhibition above about 50%
TROY NFkB inh = blocks TROY-dependent signaling in reporter cells. Q293 LMP1-TROYcd NF-kB luciferase reporter, 4 h. inhibition, % at 10 µM. 0.98% of 360,000 active. AID 1347056;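 active = compounds whose plate-normalised and pattern-corrected inhibition of the luciferase reporter signal at the single screening dose is 50% or more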
LGR2 inh = Drosophila LGR2 receptor signaling inhibition | 0.35% of 380,000 active | inhibition, % at 9.99 µM | HEK293 LGR2, CRE-luciferase, bursicon-stimulated, 4 h;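 active = drop in luminescence signal, shown as inhibition above about 50% in the replicate tests, limit read from the data, passing the limit was not always enough; inconclusive = probably only some replicates passing the limit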;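 note: agonist challenge used bursicon conditioned medium at about half maximal strength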
HSP90 refold inh = blocks HSP90-mediated luciferase refolding in reticulocyte lysate | Rabbit reticulocyte lysate, luciferase refolding luminescence, 3 h | inhibition, % at 5.6 µM | 0.91% of 290,000 active | AID 1789;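 active = inhibition above the screen-wide mean plus 3 SD, computed separately per campaign, cut at about 16% in these data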;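 note: inhibitors lower the luminescence because luciferase stays unfolded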
A number is an active result; n = inactive; u = inconclusive; x = no result given; ! = not confirmed by another sample. The list is not random: actives were taken first. Their share in the collection is about 2.2%.

SMILES | TWEAK-Fn14 inh | TROY NFkB inh | LGR2 inh | HSP90 refold inh
COc1ccc(C(CCNCc2ccc(F)cc2)c2ccc(F)cc2)cc1 (stereo not drawn) | n | n | 59 | n
O=C(C1CC1)N1C[C@@H]2N[C@H](C1)C2c1ccc(-c2ccccc2F)cc1 (stereo partly drawn) | x | x | 88! | x
Cc1ccc(-c2csc3ncnc(N4CCc5ccccc5C4)c23)cc1 | 78 | 58 | n | n
COc1cccc(S(=O)(=O)N(C)C[C@H]2Oc3cc(C4=CCCC4)ccc3S(=O)(=O)N([C@H](C)CO)C[C@@H]2C)c1 | x | x | n | x
c1ccc2c(c1)oc1c(Nc3ccc4c(c3)OCCO4)ncnc12 | 67.4 | n | n | n
COc1ccc(/C=N/NS(=O)(=O)c2ccc(C)cc2)cc1OC(=O)c1ccc(C)cc1 | 55 | n | x | n
C[C@H](CO)N1C[C@H](C)[C@@H](CN(C)Cc2ccc(-c3ccccc3)cc2)Oc2c(NC(=O)C3CC3)cccc2C1=O | x | x | n | x
CCCN(C)C[C@H]1OCCCC[C@@H](C)Oc2ccc(NS(=O)(=O)c3cccs3)cc2C(=O)N([C@@H](C)CO)C[C@@H]1C | x | x | n | x
C[C@H](CO)N1C[C@H](C)[C@H](CN(C)C(=O)Nc2ccc(F)cc2)OCCCC[C@H](C)Oc2ccc(NC(=O)Nc3ccccc3)cc2C1=O | x | x | 59 | x
CCCCOC(=O)c1ccc(NC(=O)c2c(OC)cccc2OC)cc1 | n | 83 | n | n
Cc1cc(=O)n2c3ccccc3n(CC(O)CN3CCN(CCO)CC3)c2c1C#N (stereo not drawn) | 68 | n | n | n
CC[C@@H](C)[C@H](NC(=O)OC(C)(C)C)c1nnc(S(=O)(=O)Cc2cc(C)ccc2C)o1 | n | 73 | x | n
O=S(=O)(Cc1ccccc1)N1CCCCN2[C@H](CO)[C@H](c3ccc(-c4ccccc4)cc3)[C@@H]2C1 | x | x | n | x
O=C(c1cccc(F)c1)N1CC(=O)N2[C@H](C1)[C@H](c1ccc(-c3ccccc3F)cc1)[C@@H]2CO | x | x | n | x
C[C@@H]1CN([C@@H](C)CO)C(=O)Cc2cc(NC(=O)Nc3ccc(C(F)(F)F)cc3)ccc2O[C@H]1CN(C)S(=O)(=O)c1ccccc1 | x | x | n | x
O=C(NCCc1ccccc1)C1CCCN1C(=O)NCc1ccccc1 (stereo not drawn) | n | n | x | n
COc1ccc2cc3c(N)nn(C(=O)c4ccccc4[N+](=O)[O-])c3nc2c1 | 82 | n | x | n
CCOC(=O)/C(=C\c1cccnc1)C(=O)c1cc(C(C)=O)c(Nc2ccccc2)s1 | 106 | 86 | x | n
CCOC(=O)c1sc(NC(=O)c2ccc(S(=O)(=O)N3CCCCCC3)cc2)nc1-c1ccccc1 | 77 | n | x | n
CS(=O)(=O)Oc1ccc(Br)c2cccnc12 | n | n | n | n
CCCNC(=O)Nc1ccc2c(c1)C(=O)N(C)C[C@@H](OC)[C@@H](C)CN(C(C)=O)[C@@H](C)CO2 | x | x | n | x
CO[C@H](CN(C)S(=O)(=O)c1ccc(Cl)cc1)[C@@H](C)CN(C(=O)Nc1ccccc1F)[C@@H](C)CO | x | x | n | x
Nc1ccc(-c2nc3c(Cl)cc(N)cc3[nH]2)cc1 | 67.1 | 61.8 | x | n
O=C1C=C(NCCc2cc(Br)c(O)c(Br)c2)C(=O)c2ncccc21 | 94 | n | 74 | x
CC(O)c1cccc(NC(=O)CC(c2ccccc2)c2ccccc2)c1 (stereo not drawn) | 86 | n | n | n
SMILES | TWEAK-Fn14 inh | TROY NFkB inh | LGR2 inh | HSP90 refold inh
CN1c2ccc(Br)cc2[C@@H]2[C@@H](CCN2S(=O)(=O)c2cccc(F)c2)[C@H]1CO | x | x | n | x
COc1ccc(C[C@H](N)C(=O)N[C@H]2[C@@H](O)[C@H](n3cnc4c(N(C)C)ncnc43)O[C@@H]2CO)cc1 | 93 | n | n | x
Cc1nc(SCC(=O)Nc2sccc2C(N)=O)c2c(C)c(C)sc2n1 | n | n | n | x
CN(CCOc1ccc(Cl)cc1)C(=O)c1cccc(S(=O)(=O)N2CCN(c3ccc(F)cc3)CC2)c1 | 64 | n | x | x
C[C@H]1CN([C@@H](C)CO)C(=O)c2cc(NC(=O)Nc3ccc(F)cc3)ccc2O[C@@H]1CN(C)Cc1ccncc1 | x | x | n | x
COc1ccc(N(C)C(=O)c2cc3c(s2)-c2ccccc2OC3)c(OC)c1 | n | n | n | n
CC(C)Cn1c(C(C)C)nc([N+](=O)[O-])c1S(=O)(=O)c1ccc(F)cc1 | 50 | n | x | n
CCN1CC2([N+](=O)[O-])CC=C(OC)C([N+](=O)[O-])(C1)C2 (stereo not drawn) | 73 | n | n | n
C[C@@H]1CN([C@H](C)CO)C(=O)Cc2cc(NC(=O)Nc3ccc(F)cc3)ccc2O[C@@H]1CN(C)S(=O)(=O)c1ccc(F)cc1 | x | x | n | x
C/C(=N/Nc1ccc(C(=O)c2c(C)cc3ccccn23)cc1[N+](=O)[O-])c1ccc(O)cc1 | 53 | n | n | x
CCOc1ccccc1NC(=O)c1cccc(NC(=O)c2ccco2)c1 | 88 | n | x | n
O=C(NCCCNC(=O)c1ccco1)c1ccc(Cl)cc1 | 70 | 61 | n | n
CC(=O)NC(=S)Nc1sc2c(c1C#N)CCCCC2 | 67.3 | 58.6 | n | n
COc1ccccc1C1CCN(Cc2ccc(Cl)c(Cl)c2)CC1 | n | n | n | n
CCc1ccc(S(=O)(=O)/N=C2\C=CC(=O)c3ccccc32)cc1 | x | x | x | n
Cc1cc(C)c2nc(C(F)(F)F)c(C#N)c(N)c2c1 | 70 | n | x | n
Cc1ccc([N+](=O)[O-])cc1N(CC(=O)Nc1ccc(S(=O)(=O)Nc2cccc(C(F)(F)F)c2)cc1)S(C)(=O)=O | 85 | 70 | n | n
Cc1ccc(-n2nc(C(=O)NN)c(C)c(C#N)c2=O)cc1Cl | 71.3 | n | n | n
COc1ccc(N=Cc2ccc[nH]2)cc1 | 87 | 63 | x | n
CC1=C(C#N)c2nc(N)c(C#N)c(C)c2/C1=C\c1ccc(-c2ccccc2C(=O)O)o1 | 70 | n | n | n
Oc1ccc(C[C@H]2CNC(=S)N2CC2CCCN2C[C@H](Cc2ccccc2)N2C[C@H](Cc3ccc(O)cc3)N(CCc3ccccc3)C2=S)cc1 (stereo partly drawn) | 58 | n | n | x
CCCn1nc(C(=O)Nc2ccc3nc(N4CCOCC4)sc3c2)ccc1=O | n | 53 | n | x
Oc1ccc(-c2n[nH]c(=S)n2-c2ccc3c(c2)OCCO3)c(O)c1 | 51.9 | n | n | 16.4
C[C@@H]1CN([C@H](C)CO)C(=O)c2cc(Br)cnc2O[C@H]1CN(C)Cc1ccncc1 | x | x | n | x
Cc1ccc(Cc2c(-c3ccco3)nc3c(C)cc(Br)cn23)cc1 | n | n | n | x
SMILES | TWEAK-Fn14 inh | TROY NFkB inh | LGR2 inh | HSP90 refold inh
O=C(Nc1ccc2c(c1)OCCO2)C1CCCN1C(=O)Nc1ccccc1 (stereo not drawn) | n | n | n | n
N#CC1=C(N)Oc2n[nH]c(-c3cccs3)c2C1c1ccccc1C(=O)O (stereo not drawn) | n | n | n | n
CCCCSc1nc(SCC(=O)NCc2ccco2)c2c3c(sc2n1)COC(C)(CC)C3 (stereo not drawn) | n | n | x | n
S=C(NCCNC(=S)Nc1ccccc1Cl)Nc1ccccc1Cl | n | n | n | n
COc1ccc(/C=C/c2ccc3cccc(O)c3n2)c(OC)c1OC | 81.3 | n | n | n
C(=N\Nc1nncc2ccccc12)/c1ccccn1 | 74 | n | u | 29
O=C(Nc1ccc(C(O)(C(F)(F)F)C(F)(F)F)cc1)c1ccc(Cl)c([N+](=O)[O-])c1 | 62.5 | 50.4 | n | n
C[C@H](NC(=O)C[C@@H]1CC[C@H](NC(=O)C2CC2)[C@@H](CO)O1)c1ccccc1 | x | x | n | x
COCCNC(=O)Cn1nc(-c2ccccc2F)ccc1=O | 51 | n | n | n
CCCOc1ccccc1N/C(N)=N/c1nc(C)cc(C)n1 | n | n | n | n
